Hit rate of the full screen: of about 48,000 compounds, about 13,000 (27%) showed an effect of 50% or more. The list shows a part of the results.
Test system: Wolbachia pipientis
Test: Anti-Wolbachia Cell-Based Screen
Format: functional
Design: scale not given: in the data most compounds retested in dose-response had high values
Settings: 5 µM

Compound	Percent Effect [%]
CCN(Cc1c(F)cccc1F)Cn1nc(C)c2c(C)onc2c1=O	127.8
Cc1c(CN2CCCC2(C)C(=O)N2CCOCC2)cnn1C (configuration not stated)	169.3
O=C(NCCCNC(=O)c1ccccc1)Nc1ccc(F)cc1F	98.16
COCC1CN(C(=O)Cc2ccc(F)cc2)Cc2ccnn2C1 (configuration not stated)	27.63
CCn1ccnc1CN1CCC(CNC(=O)c2ccc(C)nc2)C1 (configuration not stated)	-5.867
CC(C)OCc1ccc(CNc2cncc(-n3cccn3)n2)cc1	123.9
NC(=O)c1cnc(NC2CC2)nc1CCNC(=O)CC1CCCC1	144.1
COc1ccc(CN2CCCC2)cc1Oc1ccc(NC(C)=O)cc1	-0.1715
Cc1nc2cc(O)nn2c(C)c1CCC(=O)NCCc1nccn1C	84.09
NC(=O)[C@H]1CCCN(c2nccc(-c3ccncc3)n2)C1	103.3
Cc1cc(C)c(CNC(=O)NCCNc2cnccn2)c(=O)[nH]1	6.343
N#Cc1c(F)cccc1NCCCOCC1CCOCC1	-8.528
CCOCCOC(C)C(=O)Nc1ccc2ccn(CCN(C)C)c2c1 (configuration not stated)	3.941
CC(C)N(C)C(=O)C1CSCN1S(=O)(=O)c1cccs1 (configuration not stated)	24.99
CCOc1ccc(Cl)c(C(=O)N2CCN(c3ncccn3)CC2)n1	79.36
COCCOc1ccc(NC(=O)C2CCC2)cn1	-0.09217
CC(C)=CCN1CCN(C(=O)c2snnc2C)[C@H]2CS(=O)(=O)C[C@H]21	-1.087
Cc1cccc(COc2ccccc2C(=O)N2CCC(C(N)=O)CC2)c1	0.1214
CC(C(N)=O)S(=O)(=O)Cc1cc(Cl)c2c(c1)OCO2 (configuration not stated)	-4.736
CN1CCN(C(=O)c2cc3c(s2)CCN3C(=O)C2CC2)CC1	-4.007
CC(C)N1CCC(c2nc3ccc(-c4ccnn4C)cn3n2)CC1.O=C(O)C(F)(F)F	101.4
N#CCCN1CCN(S(=O)(=O)c2ccc(Cl)s2)CC1	101.8
Cc1ccc(CN2C[C@@H]3COC[C@H](NS(C)(=O)=O)[C@@H]3C2)s1.O=C(O)C(F)(F)F	111.5
Cc1nc(N2CCCC(C)C2)nc2cc(S(C)(=O)=O)ccc12 (configuration not stated)	-6.696
Cc1ccccc1CN1CCCN(C2CCOC2=O)CC1 (configuration not stated)	1.458
Cc1noc(C)c1CN1CC[C@H]2[C@@H]1CCC(=O)N2CC1CCOCC1.O=C(O)C(F)(F)F	107.1

Compound	Percent Effect [%]
Cc1cccc(NC(=O)c2[nH]nc(C(C)C)c2Br)n1	122.8
O=C(Nc1nnn[nH]1)c1ccc(I)c(F)c1	14.38
CCc1ncnc(N2CCOCC2C(N)=O)c1F (configuration not stated)	114.1
CN(Cc1ccsc1)C(=O)c1cc(S(=O)(=O)N(C)C)ccc1Cl	5.417
Cc1nc(CN2CCC3(C2)CN(C(=O)c2ccc[nH]2)C3)cs1	122.8
c1cnn(CCNCc2csc(-c3ccc4c(c3)OCO4)n2)c1	-13.49
O=C(NCCc1nc(-c2cccnc2)no1)c1ccc(C2CCCO2)s1 (configuration not stated)	9.289
O=C([C@H]1CCCO1)N1CCc2ncnc(NC3CC3)c2CC1	1.456
CC(SCCC(=O)NC(N)=O)c1c(F)cccc1F (configuration not stated)	-3.785
NC(=O)C1=NC2=NS(=O)(=O)c3ccccc3N2N1Cc1ccc(Br)cc1	9.157
Cc1ncoc1C(=O)N1CCc2[nH]nc(-c3ccc4c(c3)OCO4)c2C1	-5.297
COc1cccc(CN2CCCC(Cn3nc(C)nc3C)C2)c1 (configuration not stated)	103.7
CC(=O)c1ccc(-c2cnn(CC(=O)Nc3cc(C)nn3C)c2)nc1	2.251
CCNC(=O)NCc1ccccc1NS(=O)(=O)c1ccccc1	26.47
Cn1ncc2c(N3CCN4CCCCC4C3)nc(C3CCCC3)nc21 (configuration not stated)	111.9
O=C(NC1CCc2nccn2C1)c1ccc(NC2CC2)nc1 (configuration not stated)	9.006
O=C(NCCCSC1CCCCC1)C1NCCc2[nH]cnc21 (configuration not stated)	-0.8236
CCOc1ccc2nc(CN3CCC(CNC(C)=O)C3)ccc2c1 (configuration not stated)	0.9569
CC(C)N1c2sc(-c3ccccc3)nc2CC1C(=O)NC1CCCC1 (configuration not stated)	22.35
O=C(O)C(F)(F)F.O=C(O)C(F)(F)F.O[C@@H]1CCN(CC2CCOC2)[C@H]1Cc1cccnc1 (some centres not stated)	3.217
CC(=O)Nc1nc(C(=O)NC(C)c2ccc3c(c2)OCCO3)cs1 (configuration not stated)	7.281
Cc1ccc(NC2CCN(C(=O)CCCn3ccnc3C)CC2)nn1	100.9
CC1=N[C@@]2(CC[C@@H]3CN(S(=O)(=O)CC(C)C)C[C@@H]32)C(=O)N1C	16.54
O=C(Nc1cnccn1)[C@@H]1C[C@H]2OCC[C@H]2N(c2ncc(F)cn2)C1	-10.05
Cc1nc(CCN)cc(N2CCC(O)(c3ccccc3)C2)n1 (configuration not stated)	-17.84
CN(Cc1cc(C2CC2)[nH]n1)C(=O)c1ccccc1C1CCNC1 (configuration not stated)	6.983

Compound	Percent Effect [%]
Cc1cc(CN2CCN(C(=O)NC(C)c3cccnc3)CC2)on1 (configuration not stated)	-9.533
COc1ccccc1CN1C(=O)O[C@@H]2CN(c3nc(C)cnc3C)C[C@@H]21	-4.864
CC(C)(C)C(=O)N1CCC2(CNS(=O)(=O)c3cnccc3O2)C1 (configuration not stated)	153.5
Cc1cc(NC(=O)CN2CCn3c(nnc3C(C)C)C2)no1	1.243
Cc1ccc(C(=O)N2CCC3(CC2)c2ccccc2[C@@H](N)[C@@H]3O)cc1F	-5.913
CCS(=O)(=O)N1CCC(c2nnc(Cn3cccn3)n2C2CC2)CC1	-1.644
Cn1cc(CN2CCCC(CCc3c(F)cccc3F)C2)cn1 (configuration not stated)	4.691
CC(C)S(=O)(=O)N1CCOC(CCc2ccccc2)C1 (configuration not stated)	-8.11
O=C1CC(c2ccc(C(=O)O)cc2)c2ncn(-c3ccccc3Cl)c2N1 (configuration not stated)	2.095
CC(Cc1ccco1)NC(=O)NCc1ncnn1C (configuration not stated)	9.946
CC(C)NC(=O)CN(C)C1CCN(c2ccc(C#N)cn2)CC1	-9.804
O[C@H]1CN(CCCOc2ccccc2F)CC[C@@]12CCCO2	134.4
COc1ccc(CNCc2cc(Br)c3c(c2)OCO3)cc1	-3.854
Cc1ccc(NC2CCN(C(=O)c3n[nH]c4ccccc34)CC2)nn1	-3.019
Cn1nc(COCC2CC2)c2c1CCN(Cc1ccco1)C2.O=C(O)C(F)(F)F	-12.11
COc1ncccc1CN1Cc2nnn(C)c2C(COCC2CC2)C1.O=C(O)C(F)(F)F.O=C(O)C(F)(F)F (configuration not stated)	-15.9
CCCc1nnc(NC2CCN(C3CCSCC3)CC2)o1	-8.087
CCN(CCCc1ccccc1C)S(C)(=O)=O	5.478
O=C(NC[C@@H]1CCCO1)c1cccnc1N1CCCC1c1ccccn1 (some centres not stated)	123.2
CC(C)S(=O)(=O)NCC1CCCN(C(=O)c2ccc(Cl)cc2)C1 (configuration not stated)	-24.01
CCn1cc(NC(=O)CN2CCC(Oc3ccccc3C)CC2)c(C)n1	103.8
CCOC(=O)N1CCN(C(=O)C2Cc3ccccc3CN2C)CC1 (configuration not stated)	6.849
CCNC(=O)[C@@H]1C[C@@H](NC(=O)c2ccc(C)cc2O)CN1CCCSC	82.24
CC(C)(C)c1noc(CN2CCCC(CNS(N)(=O)=O)C2)n1 (configuration not stated)	-0.7485
NS(=O)(=O)Cc1ccc(CNC(=O)NCC2CCOC2)cc1 (configuration not stated)	-4.862
O=c1[nH]c(-c2ccncc2)ncc1-c1ccnc(N2CCOCC2)n1	98.38

Compound	Percent Effect [%]
CCN(C)S(=O)(=O)c1c(F)cc(NC(C)=O)cc1F	15.35
COc1cc(CN2CC(=O)N(c3ccc(C)cc3)CC2C)cc(OC)c1 (configuration not stated)	-3.228
CCn1cc(CN(C)S(=O)(=O)c2ccc(NC(C)=O)cc2)cn1	5.791
O=C(O)Cn1nc(-c2ccccc2F)ccc1=O	139.2
CCC(C)C(=O)N(Cc1ccccn1)C1CC1 (configuration not stated)	-10.35
O=C(CCc1cscn1)NS(=O)(=O)c1ccc2ccccc2c1	3.955
CCc1nc(C2CCCN2CC(=O)Nc2sc(C)c(C)c2C)no1 (configuration not stated)	-4.711
Nc1nc2nc(C3CCCN(C(=O)c4cscn4)C3)ccc2s1 (configuration not stated)	-1.798
O=C(Nc1ccccn1)c1nc(N2CCCC2)ncc1Cl	-4.003
NC(=O)c1ccc(CNC(=O)NCc2cc[nH]n2)cc1	0.637
Cc1cnn(CC2CCCCN2C(=O)c2ccccc2-n2cccn2)c1 (configuration not stated)	109.2
O=C(Nc1ccc(-n2cccn2)c(F)c1)C1CCN(C(=O)C2CC2)CC1	-6.661
Cc1cccnc1CN1CCN(C(=O)CCn2ccc(=O)[nH]c2=O)CC1	-10.51
COCCN(Cc1ccoc1)C(=O)c1ccc(Cl)s1	106
COCC1(CNc2cc(C(C)C)nc(N)n2)CC1	12.37
O=C(NCCO)c1ccn(-c2ccc3ccccn23)n1	-13.14
O=C(O)C(F)(F)F.O=C(O)C(F)(F)F.c1cncc(COCc2nnc3n2CCN(Cc2ccoc2)C3)c1	7.608
CN(C(=O)c1ccc(C#N)cc1)C1CCN(c2ccccn2)CC1	4.986
N#Cc1ccc(N2CCC3(CCC(=O)N3CCN3CCCC3)CC2)nc1.O=C(O)C(F)(F)F.O=C(O)C(F)(F)F	111.3
COc1cccc(CN(C)Cc2cccc(C#N)c2)c1OC	-9.148
O=C(Cc1cccnc1)N1CCC2(CC1)CCN(C1CCOCC1)CC2.O=C(O)C(F)(F)F.O=C(O)C(F)(F)F	1.334
CC(C)N1CCOC[C@H]1c1nc(-c2ccncc2)c[nH]1	8.176
O=C(C1CCCN1S(=O)(=O)C1CCCC1)N1CCSCC1 (configuration not stated)	-23.1
Cn1cc(C2CCCN2CCCc2nc(-c3cccs3)no2)cn1 (configuration not stated)	7.461
